The values below come from the supplement of paper PMC3842684.

Assay [1] relates to P. falciparum NF54-pfs16-GFP early (I-III) stage gametocytes. The experiment in a line: relative % inhibition of viable gametocyte number; higher = more gametocytocidal. The settings on record: stage: early (I-III) gametocyte, incubation 72 h. In short, it runs like this:
(§1)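 Viable gametocytes were counted by confocal imaging as elongated GFP objects carrying MitoTracker Red signal above a cut-off, after 72 h of compound exposure (5 or 0.5 µM) at 37°C in 5% CO2 and 5% O2 and overnight staining. The NF54 pfs16-GFP gametocytes had been magnet-isolated at early (I/IIa, day 2) or late (day 8) stage and plated at 10% parasitaemia, 0.1% haematocrit in 384-well poly-D-lysine imaging plates. Relative inhibition was normalised to vehicle and positive-control wells within each plate.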

The test system of assay [2] is P. falciparum NF54-pfs16-GFP late (IV-V) stage gametocytes. The assay is described as above. To be noted: stage: late (IV-V) gametocyte, incubation 72 h. In outline:
as §1

`COc1ccc2sc(N(Cc3cccnc3)C(=O)c3ccc(C#N)cc3)nc2c1`: the relative % inhibition is 9.23% in assay [1] (0.5 µM), 7.65% in assay [1] (5 µM), -14.5% in assay [2] (0.5 µM) and 8.48% in assay [2] (5 µM).
On to `Cc1ccc(N2C(=O)C3C(C2=O)C2(c4ccccc4)C(=O)C3(c3ccccc3)C(c3ccccc3)=C2c2ccccc2)cc1` (centres undefined), for which the relative % inhibition was 20.5% in assay [1] (0.5 µM), 53.3% in assay [1] (5 µM), 45.4% in assay [2] (0.5 µM) and 58.1% in assay [2] (5 µM).
For `COc1ccc(-n2ccnc2SCC(=O)Nc2cc(C)ccc2C)c(OC)c1`, in that order: 3.61%, -5.2%, -4.39% and 15.9%.
For `O=C(Cc1ccccc1)NC(c1ccc(Cl)cc1)c1c(O)ccc2ccccc12` (centres undefined) the same measures were 14.2%, 104%, 1.94% and 27.6%.
For `CCOc1ccc(-n2cc(-c3ccccc3)c3c(SCc4cc(C)ccc4C)ncnc32)cc1`, in that order: -4.24%, -7.96%, 11.3% and 19.7%.
As for `CC1=C(CC(=O)c2cccc([N+](=O)[O-])c2)C(=O)c2ccccc2C1=O`, the relative % inhibition in assay [1] (0.5 µM) is 48%; in assay [1] (5 µM), 60%; in assay [2] (0.5 µM), 39.3%; in assay [2] (5 µM), 54.1%.
For `Cc1ccc(N2C3c4ccccc4N(S(=O)(=O)c4ccc(C)cc4)C2c2ccccc2N3S(=O)(=O)c2ccc(C)cc2)cc1`, the relative % inhibition in assay [1] (0.5 µM) is 61%; in assay [1] (5 µM) it was 95.1%; in assay [2] (0.5 µM), 95%; in assay [2] (5 µM), 98.9%.
On to `COc1cccc(O)c1CN1CCC2(CCCN(Cc3ccc(F)cc3)C2)C1` (centres undefined), for which the relative % inhibition in assay [1] (0.5 µM) was 11.3%; in assay [1] (5 µM) it was 80.5%; in assay [2] (0.5 µM) it was 17.2%; in assay [2] (5 µM), 98.8%.
With `CCOC(=O)c1cnc2c(CC)cccc2c1O`, the relative % inhibition in assay [1] (0.5 µM) was -5.02%; in assay [1] (5 µM) it was 0.0948%; in assay [2] (0.5 µM) it was 21.6%; in assay [2] (5 µM), 45.2%.
For `CC(C)c1ccc(CNCC(O)c2ccccc2)cc1` (centres undefined) the same measures were 5.28%, 89.6%, 17.3% and 39.8%.
For `CCN(CC)CCn1c(=N)n(CC(O)c2ccc(Cl)c(Cl)c2)c2ccccc21` (centres undefined), the relative % inhibition in assay [1] (0.5 µM) amounted to 32.2%; in assay [1] (5 µM) it was 61.8%; in assay [2] (0.5 µM) it was 19.3%; in assay [2] (5 µM), 89.4%.
For `Cc1ccc(Nc2nc(-c3ccccn3)cs2)cc1`, in that order: 69.6%, 93.5%, 95.4% and 98.4%.
For `COCCn1c(C)nc2ccccc2c1=O`, in that order: 9.29%, 10.1%, 43.2% and 16.8%.
As for `CCCCNCC(O)(c1ccc(Cl)cc1)c1ccc(Cl)cc1`, the relative % inhibition stood at 10.1% in assay [1] (0.5 µM), 88.5% in assay [1] (5 µM), 12.2% in assay [2] (0.5 µM) and 44% in assay [2] (5 µM).
Regarding `Oc1c(CN2CCN(c3ccccc3F)CC2)cc(Br)c2cccnc12`, the relative % inhibition in assay [1] (0.5 µM) is 15.7%; in assay [1] (5 µM) it was 89.8%; in assay [2] (0.5 µM) it was 22.3%; in assay [2] (5 µM), 79.5%.
For `CCOc1cccc2sc(N(Cc3cccnc3)C(=O)C3CCCCC3)nc12`, in that order: 16.6%, 53.7%, -9.86% and 11.9%.
For `COc1ccc2c(=O)cc(C(Cl)(Cl)Cl)oc2c1`, in that order: 68.6%, 85.1%, 8.37% and 15.5%.
For `Cc1ccc(-c2cc3nc4c(c(O)n3n2)CCCC4)cc1`, in that order: 5.35%, -1.24%, 4.75% and 9.04%.
Regarding `CCOc1cc2c(cc1OCC)C(c1cc(C)c(O)c(C)c1)NCC2` (centres undefined), the relative % inhibition in assay [1] (0.5 µM) came to 18.2%; in assay [1] (5 µM) it was 102%; in assay [2] (0.5 µM) it was 24.3%; in assay [2] (5 µM), 34.7%.
Regarding `Cc1ccc(S(=O)(=O)c2c(COC(=O)c3cccc(C)c3)c(-c3ccccc3)nn2C)cc1`, the relative % inhibition in assay [1] (0.5 µM) is -3.57%; in assay [1] (5 µM), 37.5%; in assay [2] (0.5 µM), 18.5%; in assay [2] (5 µM), 20.4%.
As for `CCOC(=O)C1(Cc2ccccc2)CCN(Cc2cccc(OC)c2O)CC1`, the relative % inhibition in assay [1] (0.5 µM) is 14.7%; in assay [1] (5 µM) it was 52.6%; in assay [2] (0.5 µM) it was -5.97%; in assay [2] (5 µM) it was 22.8%.
For `Cc1cc(Nc2ccc(Cl)cc2)n2nc(C(F)(F)F)nc2n1` the same measures were 4.02%, -6.02%, 7.36% and -10.1%.
With `COc1ccc(Br)cc1C1Nc2ccc3ccccc3c2C2=C1C(=O)CC(c1ccccc1)C2` (centres undefined), the relative % inhibition in assay [1] (0.5 µM) stood at 27.7%; in assay [1] (5 µM), 70.3%; in assay [2] (0.5 µM) it was 2.99%; in assay [2] (5 µM), 16.2%.
On to `O=C(Nc1ccc(N2CCN(Cc3ccccc3)CC2)cc1)c1cccs1`, for which the relative % inhibition in assay [1] (0.5 µM) was 14.2%; in assay [1] (5 µM), 6.41%; in assay [2] (0.5 µM), 6.6%; in assay [2] (5 µM), 16.2%.
For `COc1ccc(-c2nonc2NC(=O)c2cccc(C)c2)cc1OC` the same measures were 15.3%, 39.2%, -13.4% and -9.12%.
For `Cc1cc(NC(=O)c2ccc(-c3ccccc3)cc2)no1`, in that order: -6.51%, 24.9%, 13.3% and 36.8%.
For `CN(C)CCCNc1c2ccccc2nc2ccccc12`, the relative % inhibition in assay [1] (0.5 µM) worked out at 85.1%; in assay [1] (5 µM) it was 101%; in assay [2] (0.5 µM), 57.9%; in assay [2] (5 µM) it was 101%.
With `OC(CNC1CCCCC1)Cn1c2ccc(I)cc2c2cc(I)ccc21` (centres undefined), the relative % inhibition in assay [1] (0.5 µM) was 60.7%; in assay [1] (5 µM), 95.2%; in assay [2] (0.5 µM) it was 84.7%; in assay [2] (5 µM), 98.5%.
Regarding `CCOC(=O)C1=C(c2ccccc2)N=c2sc(=Cc3cc(C)n(-c4ccc(F)cc4)c3C)c(=O)n2C1c1cccc(OC)c1OC` (centres undefined), the relative % inhibition in assay [1] (0.5 µM) stood at 14.6%; in assay [1] (5 µM) it was 96.5%; in assay [2] (0.5 µM), 50.5%; in assay [2] (5 µM), 59.1%.
For `O=C(Nc1ccc(Cl)cc1C(=O)Nc1ccncc1)c1ccc(Cl)cc1Cl`, in that order: 20.3%, 31.8%, -5.7% and -20.8%.
For `Cc1cc(Nc2ccc(C)c(Cl)c2)n2nc(C(F)(F)F)nc2n1`, in that order: -5.05%, -8.28%, 13.1% and -2.09%.
For `O=C(NCC1Cc2cccc(-c3ccncc3)c2O1)c1csc2c1CCCC2` (centres undefined), in that order: -5.92%, 6.48%, 5.28% and -0.912%.
On to `CCCCCCOC(=O)C1=C(C)NC(=O)NC1c1ccccc1F` (centres undefined), for which the relative % inhibition in assay [1] (0.5 µM) was 9.08%; in assay [1] (5 µM) it was 4.18%; in assay [2] (0.5 µM), -3.35%; in assay [2] (5 µM) it was 3.92%.
For `O=C(Nc1ccc(Cl)cc1)N1CCN(c2ccc3nncn3n2)CC1` the same measures were 18%, 6.7%, 4.09% and -7.25%.
For `COc1ccc(C(C)=O)cc1N1C(=O)C2C(C1=O)C1(c3ccccc3)C(=O)C2(c2ccccc2)C(c2ccc(C)cc2)=C1c1ccc(C)cc1` (centres undefined) the same measures were 52.9%, 93.5%, 78.9% and 73.1%.
As for `Cc1cc(C)c2nc(N3CCC(C(=O)NCCCN4CCC(N5CCCCC5)CC4)CC3)sc2c1`, the relative % inhibition in assay [1] (0.5 µM) is 8.57%; in assay [1] (5 µM), 90.7%; in assay [2] (0.5 µM), -24.9%; in assay [2] (5 µM), 44.2%.
